# Data reported in ChEMBL document CHEMBL3988442, “University of Dundee, Small-Polar-MMV Screening Library” (2021).
# In all, about 66,000 compounds went through this assay and about 960 (1.5%) showed an effect of 50% or more. This is one part of a sample in which strong results are shown more often than they occur.
# Tested on: Trypanosoma brucei
# Test: Trypanosoma brucei 72 hour study
# Type: functional, organism-based
# Set-up: scale not given: in the data most compounds retested in dose-response had high values
compound,measurement,setting,value
Clc1ccc(C2(CNC3=NCCN3)CCCCC2)cc1.I,Percent Effect,"30 µM, 30.03 µM",18.91%
CCc1ccc(CN(Cc2ccco2)C(C)C(C)C)nc1 (configuration not stated),Percent Effect,"30 µM, 30.03 µM",-19.36%
CC(C)C(C)N(Cc1cnc2ccccc2n1)Cc1ccco1 (configuration not stated),Percent Effect,"30 µM, 30.03 µM",81.63%
CC(C)C(C)N(Cc1ccccn1)Cc1ccco1 (configuration not stated),Percent Effect,"30 µM, 30.03 µM",-27.64%
CCc1c(C)nc(N)nc1N1CCCC(c2nc(CCOC)no2)C1 (configuration not stated),Percent Effect,"30 µM, 30.03 µM",-46.14%
C[C@@H]1CN(Cc2cccc(F)c2)C[C@]12CCN(Cc1cccnc1)C2=O.O=C(O)C(F)(F)F.O=C(O)C(F)(F)F,Percent Effect,"30.3 µM, […]",-74.2%
CCc1nnc2n1CCN(Cc1ncc(-c3ccc(Cl)cc3)o1)C2,Percent Effect,"30.3 µM, […]",-0.05411%
Cc1cc(C[C@@H]2CCC[C@H]2NCc2ccccc2F)on1.O=C(O)CC(O)(CC(=O)O)C(=O)O,Percent Effect,"30.3 µM, […]",34.89%
CCCOc1ccccc1CN[C@@H]1CCC[C@H]1Cc1cc(C)no1.O=C(O)CC(O)(CC(=O)O)C(=O)O,Percent Effect,"30.3 µM, […]",97.97%
Cc1cc(C[C@@H]2CCC[C@H]2NCc2ccccc2C)on1.O=C(O)CC(O)(CC(=O)O)C(=O)O,Percent Effect,"30.3 µM, […]",-2.54%
NC(=O)Cn1cc(NC(=O)NCCN2CCc3ccccc3C2)cn1,Percent Effect,10 µM,-24.97%
O=C(NC[C@H]1CCCC[C@H]1O)c1cccc2[nH]c(-c3cccs3)nc12,Percent Effect,"30.3 µM, […]",101.4%
same,Percent Effect,"10 mM, 10 mM as filed; unlikely as a test dose",77.67%
O=C(NC[C@H]1CCCC[C@H]1O)c1ccc2nc(-c3ccco3)[nH]c2c1,Percent Effect,"30.3 µM, […]",17.46%
same,Percent Effect,"10 mM, 10 mM as filed; unlikely as a test dose",-68.89%
O=C(NC[C@H]1CCCC[C@H]1O)c1cccc2[nH]c(-c3ccco3)nc12,Percent Effect,"30.3 µM, […]",13.65%
same,Percent Effect,"10 mM, 10 mM as filed; unlikely as a test dose",-65.92%
Cc1ccc(CN2C[C@@H](OCc3csc(C)n3)[C@H]3COC[C@H]32)s1.O=C(O)C(F)(F)F,Percent Effect,"30 µM, 30.03 µM",-8.753%
COc1ccc(CNC2CCc3ncnn3C2)cc1OCC1CC1 (configuration not stated),Percent Effect,"30 µM, 30.03 µM",-28.92%
Cc1cc(-c2cnc(NC3CC3)nc2-c2ccco2)on1,Percent Effect,"30.3 µM, […]",20.38%
Cc1cc(-c2cnc(NC3CCCC3)nc2-c2ccco2)on1,Percent Effect,"30.3 µM, […]",60.69%
Cc1cc(-c2cnc(NC3CCCC3)nc2-c2ccoc2)on1,Percent Effect,"30.3 µM, […]",19.37%
Cc1cc(-c2cnc(NC3CC3)nc2-c2ccc(C)o2)on1,Percent Effect,"30 µM, 30.03 µM",25.68%
Cc1occc1-c1nc(NC2CCCC2)ncc1-c1ccccn1,Percent Effect,"30.3 µM, […]",66.93%
Cc1cc(-c2cnc(NC3CCCC3)nc2-c2ccc(C)o2)on1,Percent Effect,"30.3 µM, […]",59.7%
Cc1cc(-c2cnc(NC3CCCCC3)nc2-c2ccco2)on1,Percent Effect,"30.3 µM, […]",43.12%
Cc1cc(-c2cnc(NC3CC3)nc2-c2ccoc2C)on1,Percent Effect,"30.3 µM, […]",6.625%
Cc1cc(-c2cnc(NC3CCCC3)nc2-c2ccoc2C)on1,Percent Effect,"30.3 µM, […]",30.38%
CN(Cc1ccc2c(c1)OCCO2)Cc1nc2c(cnn2C)c(=O)[nH]1,Percent Effect,"30.3 µM, […]",4.999%
CS(=O)(=O)N1CCO[C@@H]2CCN(Cc3ccncc3)CC[C@H]21.O=C(O)C(F)(F)F.O=C(O)C(F)(F)F,Percent Effect,"30.3 µM, […]",-50.12%
COc1ccc(Cl)cc1S(=O)(=O)N1C[C@@H]2CC[C@H](C1)N(C)C2=O,Percent Effect,"30 µM, 30.03 µM",12.03%
O=C(O)C(F)(F)F.O=c1ccc2c(n1CC1CCOCC1)CCN(Cc1ccoc1)CC2,Percent Effect,"30 µM, 30.03 µM",-13.76%
COCCNC(=O)[C@H]1CN(Cc2cccs2)C[C@H]2OCC[C@@H]12.O=C(O)C(F)(F)F,Percent Effect,"30 µM, 30.03 µM",-47.27%
Cc1ccc(CN2C[C@@H]3CCCO[C@@H]3[C@H](N(C)Cc3ccco3)C2)s1.O=C(O)C(F)(F)F.O=C(O)C(F)(F)F,Percent Effect,"30 µM, 30.03 µM",26.16%
COCCN1CCOCC12CCN(c1cnccn1)CC2.O=C(O)C(F)(F)F,Percent Effect,"30.3 µM, […]",-82.27%
Cn1c(C2CC2)nc2c1CCN(CCOc1ccc(C#N)cc1)C2,Percent Effect,"30 µM, 30.03 µM",41.84%
Cn1c(C2CC2)nc2c1CCN(CCOc1cccc(F)c1)C2,Percent Effect,"30.3 µM, […]",33.25%
same,Percent Effect,"10 mM, 10 mM as filed; unlikely as a test dose",-49.38%
Cn1c(C2CC2)nc2c1CCN(CCOc1ccccc1C#N)C2,Percent Effect,"30.3 µM, […]",73.03%
same,Percent Effect,"10 mM, 10 mM as filed; unlikely as a test dose",81.28%
Cc1cc(CN2CCN(C(=O)NC(C)Cn3ccnc3)CC2)on1 (configuration not stated),Percent Effect,"30.3 µM, […]",-36.86%
O=C(N1CCOCC1)[C@@]12CCO[C@@H]1CCN(C1CCCCC1)C2.O=C(O)C(F)(F)F,Percent Effect,"30 µM, 30.03 µM",-10.39%
O=C(N1CCCO1)[C@@]12CCO[C@@H]1CCN(C1CCCCC1)C2.O=C(O)C(F)(F)F,Percent Effect,"30 µM, 30.03 µM",51.2%
O=C(N1CCOCC1)[C@@]12CCO[C@@H]1CCN(C1CCC1)C2.O=C(O)C(F)(F)F,Percent Effect,"30 µM, 30.03 µM",-13.96%
Cc1nnn2c1COC(CNCc1nccs1)C2.O=C(O)C(F)(F)F (configuration not stated),Percent Effect,"30 µM, 30.03 µM",2.897%
Cc1cnn(CCNCC(O)COc2cc(Cl)ccc2Cl)c1 (configuration not stated),Percent Effect,10 µM,13.76%
CC(C)NC(=O)C1(Cc2ccccc2-c2ccccc2)CCCNC1 (configuration not stated),Percent Effect,"30.3 µM, […]",-11.23%
NC(=O)C1(Cc2ccccc2-c2cncnc2)CCCNC1 (configuration not stated),Percent Effect,"30.3 µM, […]",-3.769%
Cc1ccc(-c2ccccc2CC2(C(=O)NC(C)C)CCCNC2)cc1 (configuration not stated),Percent Effect,"30.3 µM, […]",73.8%
CC(C)CNC(=O)C1(Cc2ccccc2-c2ccccc2)CCNC1 (configuration not stated),Percent Effect,"30.3 µM, […]",-113.5%
O=C(NCCO)C1(Cc2ccccc2-c2ccncc2)CCOCC1,Percent Effect,"30.3 µM, […]",-12.36%
CC(C)NC(=O)C1(Cc2ccccc2-c2cncnc2)CCCNC1 (configuration not stated),Percent Effect,"30.3 µM, […]",-17.52%
Cl.O=C(O)C1(Cc2ccc(-c3cccs3)cc2)CCNC1 (configuration not stated),Percent Effect,"30.3 µM, […]",15.36%
Cl.O=C(O)C1(Cc2cccc(-c3cccs3)c2)CCCNC1 (configuration not stated),Percent Effect,"30.3 µM, […]",-23.63%
O=C(NC1CC1)C1(Cc2ccccc2-c2ccncc2)CCOCC1,Percent Effect,"30.3 µM, […]",-2.257%
Cl.O=C(N1CCCC1)C1(Cc2ccc(-c3cccs3)cc2)CCNC1 (configuration not stated),Percent Effect,"30.3 µM, […]",100.9%
CC(C)NC(=O)C1(Cc2ccccc2-c2cccs2)CCNC1 (configuration not stated),Percent Effect,"30.3 µM, […]",100.3%
CC(C)CNC(=O)C1(Cc2ccccc2-c2cccs2)CCNC1 (configuration not stated),Percent Effect,"30.3 µM, […]",100.9%
COc1ccccc1CN(C)C(=O)CN1CC(n2nc(C)cc2C)C1,Percent Effect,"30 µM, 30.03 µM",35.21%
CCC(NC(=O)C1CCN(S(C)(=O)=O)CC1)c1ccc(OC)cc1 (configuration not stated),Percent Effect,"30 µM, 30.03 µM",-21.57%
Cl.O=C(NCc1ccccc1F)C1=NOC2(CCNC2)C1 (configuration not stated),Percent Effect,"30 µM, 30.03 µM",32.02%
O=C(O)C(F)(F)F.O=C(O)C(F)(F)F.c1cncc(OCC2CN(Cc3nccs3)Cc3nccn3C2)c1 (configuration not stated),Percent Effect,"30.3 µM, […]",-9.916%
